The campaign covered roughly 17,000 compounds. About 260 (1.5%) were called active.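 How the source made its calls: active means spot fluorescence over background with P-value below 7% in all four replicate spots, showing protein binding; inactive means the rest.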 Shown is part of a subset that was picked to be rich in actives.
Biological target: Myc proto-oncogene protein (Homo sapiens) (UniProt P01106)
Assay: binders of human c-Myc, primary screen, biochemical, small molecule microarray, anti-His fluorescence (AID 624141)
Settings: His-c-Myc binding

Myc proto-oncogene protein (Homo sapiens), sequence (P01106 whole entry, looked up): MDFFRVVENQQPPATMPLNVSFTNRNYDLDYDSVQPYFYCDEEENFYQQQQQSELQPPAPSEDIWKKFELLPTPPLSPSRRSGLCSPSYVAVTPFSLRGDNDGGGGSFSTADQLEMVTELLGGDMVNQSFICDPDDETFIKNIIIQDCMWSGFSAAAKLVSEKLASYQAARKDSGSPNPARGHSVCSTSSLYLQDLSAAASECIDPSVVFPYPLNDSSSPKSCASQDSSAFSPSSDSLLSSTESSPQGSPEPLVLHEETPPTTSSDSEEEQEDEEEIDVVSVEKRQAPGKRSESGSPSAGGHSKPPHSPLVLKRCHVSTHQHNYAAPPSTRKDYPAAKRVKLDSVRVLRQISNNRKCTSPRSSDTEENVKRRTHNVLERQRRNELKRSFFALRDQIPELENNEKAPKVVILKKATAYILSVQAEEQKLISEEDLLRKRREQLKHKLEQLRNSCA

Compound	outcome
OC1(c2ccc3c(c2)OCO3)OCC2C(c3ccc4c(c3)OCO4)OCC21O (stereo not given)	inactive
O=C1c2ccccc2[C@](Cc2ccccc2I)(C(=O)NCc2ccccc2)[C@H](c2ccc(CO)cc2)N1C1CCCCC1	inactive
Cn1c(OCc2cccnc2)nc2c1c(=O)n(Cc1ccc(Cl)c(Cl)c1)c(=O)n2C	inactive
CC(C)C[C@](O)(C(=O)OCc1ccc(O[C@@H]2O[C@H](CO)[C@@H](O)[C@H](O)[C@H]2O)cc1)[C@H](O)C(=O)OCc1ccc(O[C@@H]2O[C@H](CO)[C@@H](O)[C@H](O)[C@H]2O)cc1	inactive
Cc1noc(C)c1S(=O)(=O)Nc1ccc2c(c1)CC(=O)N([C@@H](C)CO)C[C@H](C)[C@H](CN(C)S(=O)(=O)c1ccc(Cl)cc1)O2	inactive
CC(C)NC(=O)N(C)C[C@@H]1OCCCC[C@H](C)Oc2ccc(NC(=O)Nc3ccccc3)cc2C(=O)N([C@H](C)CO)C[C@@H]1C	inactive
Nc1nnc(SCCN2C(=O)c3ccccc3S2(=O)=O)s1	inactive
C[C@@H]1CN([C@H](C)CO)C(=O)Cc2cc(NS(=O)(=O)c3cccs3)ccc2O[C@@H]1CN(C)C(=O)Nc1ccc(F)cc1	inactive
COC(=O)C(CC#Cc1ccc2c(c1)[C@]1(C(=O)N2)[C@H](c2ccccc2OCCO)N2[C@H](c3ccccc3)[C@H](c3ccccc3)OC(=O)[C@H]2[C@@H]1C(N)=O)C(=O)OC	inactive
O=C1O[C@@H](c2ccccc2)[C@@H](c2ccccc2)N2[C@@H](c3ccccc3OCCO)[C@]3(C(=O)Nc4ccc(C#CC5(O)CCCCCC5)cc43)[C@@H](C(=O)N3CCCCCCC3)[C@H]12	inactive
C[C@H]1CCCCO[C@H](CN(C)C(=O)CCC(F)(F)F)[C@@H](C)CN([C@@H](C)CO)C(=O)c2cc(NC(=O)Nc3ccc4c(c3)OCO4)ccc2O1	inactive
C[C@@H]1CN([C@@H](C)CO)C(=O)Cc2cc(NC(=O)CCN3CCOCC3)ccc2O[C@H]1CN(C)S(=O)(=O)c1ccccc1	inactive
Cc1cc(C(=O)c2ccccc2)ccc1OC(=O)COc1ccccc1[N+](=O)[O-]	inactive
C[C@H]1CN([C@@H](C)CO)C(=O)Cc2cc(NC(=O)Nc3ccccc3)ccc2O[C@H]1CN(C)Cc1ccncc1	inactive
C[C@@H]1CN([C@@H](C)CO)C(=O)c2cc(NC(=O)C3CCCCC3)ccc2O[C@@H](C)CCCCO[C@@H]1CN(C)Cc1ccc(C(=O)O)cc1	inactive
CNC[C@@H]1OCCCC[C@H](C)Oc2ccc(NC(=O)Nc3ccccc3)cc2C(=O)N([C@H](C)CO)C[C@H]1C	inactive
CN(C)c1nc(SCCO)nc(N(C)C)n1	inactive
C[C@@H]1CN([C@H](C)CO)C(=O)Cc2cc(NC(=O)CCN3CCOCC3)ccc2O[C@H]1CN(C)C	inactive
CC(C)NC(=O)N(C)C[C@@H]1Oc2ccc(NS(=O)(=O)c3ccccc3)cc2C(=O)N([C@@H](C)CO)C[C@H]1C	inactive
C[C@H]1CN([C@@H](C)CO)C(=O)c2cc(NC(=O)Cn3cnnn3)ccc2O[C@@H]1CN(C)S(=O)(=O)c1cccs1	inactive

Reference: PubChem BioAssay AID624141 (Broad Institute, 2012)
